We go through 12 compounds from PubChem BioAssay (NCI).

Some test systems named below: SK-MEL-2 melanoma; EKVX NSCLC; SN12C renal; UO-31 renal; TK-10 renal; ACHN renal; CAKI-1 renal; A498 renal; CCRF-CEM leukemia; MOLT-4 leukemia; SR leukemia; RPMI-8226 leukemia; OVCAR-8 ovarian; OVCAR-5 ovarian; IGROV1 ovarian; OVCAR-3 ovarian; HS 578T breast; NCI/ADR-RES ovarian; OVCAR-4 ovarian; SK-OV-3 ovarian.
Common to all, as to assay: NCI-60 one-dose screen, 48 h (100 = growth as untreated, 0 = no growth, -100 = all killed)
Conditions in all cases: 10 µM unless noted

Each structure is given as a SMILES string. This is part of a sample that, as a whole, favours compounds with a hit. Of some 83,000 tested, about 20% had one in any assay.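 The endpoint reported here, percent growth, reads 100 for growth as untreated, 0 for no net growth and -100 for all cells dead.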 Unmarked numbers belong to inactive results. Active and inactive are the calls of the source. How the source made its calls: active means growth percent below 10; inactive means the rest.

In the case of `C#CCC1(c2ccc(F)c(F)c2)NS(=O)(=O)c2ccccc21` (centres undefined), the growth in the assay on SK-MEL-2 melanoma was 91.2%; in the assay on EKVX NSCLC, 103%; in the assay on SN12C renal, 106%; with UO-31 renal, 86.4%; in the assay on TK-10 renal, 83.6%; in the assay with ACHN renal, 113%. The growth is 94.4% in the assay with CAKI-1 renal; 109% with A498 renal; 99.2% in the assay with CCRF-CEM leukemia; 90% in the assay on MOLT-4 leukemia; 76% in the assay on SR leukemia; 109% with RPMI-8226 leukemia. Besides, the growth in the assay on OVCAR-8 ovarian is 93.9%; in the assay with OVCAR-5 ovarian, 107%; with IGROV1 ovarian it was 94.3%; in the assay on OVCAR-3 ovarian, 109%; with HS 578T breast, 101%; in the assay on NCI/ADR-RES ovarian, 103%.
Turning to `O=S(=O)(NCCCNc1cc(-c2cn(-c3ccccc3)nc2-c2cccc(O)c2)ccn1)c1ccc(Br)cc1`, the growth with SK-MEL-2 melanoma is -5.21% (active); in the assay with EKVX NSCLC it was 30.5%; with SN12C renal, 16.5%; with UO-31 renal, 3.1% (active); with TK-10 renal, 32.2%; with ACHN renal it was 10.2%. The growth in the assay on CAKI-1 renal was 13%; with A498 renal, 25.2%; in the assay on CCRF-CEM leukemia, 12.2%; in the assay on MOLT-4 leukemia, -5.44% (active); in the assay with SR leukemia, -12.4% (active); in the assay with OVCAR-8 ovarian, 19.1%. The growth with OVCAR-5 ovarian is 23.4%; with OVCAR-4 ovarian, 37.4%; in the assay on SK-OV-3 ovarian it was 20.7%; with IGROV1 ovarian, 22.4%; in the assay with OVCAR-3 ovarian it was 22%; with HS 578T breast, -3.87% (active). Also, the growth with NCI/ADR-RES ovarian was 16.2%.
For `O=C(c1c[nH]c2ccccc12)C(Sc1nc2ccccc2c(=O)[nH]1)c1ccccc1` (centres undefined), the growth in the assay on SK-MEL-2 melanoma was 72.2%; in the assay on EKVX NSCLC it was 91.2%; in the assay with SN12C renal, 98.5%; in the assay with UO-31 renal, 81.8%; in the assay with TK-10 renal it was 97.6%; in the assay with ACHN renal, 97.9%. The growth is 108% in the assay with CAKI-1 renal; 106% with A498 renal; 99.8% in the assay on CCRF-CEM leukemia; 99.8% in the assay with MOLT-4 leukemia; 67.9% in the assay on SR leukemia; 91.1% in the assay on RPMI-8226 leukemia. The growth is 93.3% in the assay with OVCAR-8 ovarian; 88% with OVCAR-5 ovarian; 95.9% in the assay on OVCAR-4 ovarian; 19.1% with IGROV1 ovarian; 96.6% with OVCAR-3 ovarian; 88.6% in the assay on HS 578T breast. In the assay on NCI/ADR-RES ovarian, the growth was 99.8%.
Take `N#Cc1c(NC(=O)c2ccc([N+](=O)[O-])o2)[n+]([O-])c2cc(F)c(F)cc2[n+]1[O-]`: the growth in the assay with SK-MEL-2 melanoma is 34.6%; in the assay with EKVX NSCLC, 149%; with SN12C renal, 108%; in the assay on UO-31 renal it was 40.8%; with TK-10 renal, 179%; in the assay on ACHN renal, 109%. Besides, the growth in the assay with CAKI-1 renal is 113%; in the assay on A498 renal it was 151%; in the assay with CCRF-CEM leukemia it was 100%; in the assay with MOLT-4 leukemia it was 120%; in the assay with SR leukemia, 77.3%; with RPMI-8226 leukemia it was 111%. In addition, the growth was 108% with OVCAR-5 ovarian; 102% in the assay on OVCAR-4 ovarian; 129% in the assay with SK-OV-3 ovarian; 122% in the assay on OVCAR-3 ovarian; 158% with HS 578T breast; 102% with NCI/ADR-RES ovarian.
Take `C=C1C(=O)O[C@H]2[C@H]1CC/C(Cn1cc(-c3ccsc3)nn1)=C\CC[C@@]1(C)O[C@@H]21`: the growth with SK-MEL-2 melanoma is -21.5% (active); in the assay on EKVX NSCLC, -80.3% (active); in the assay on SN12C renal, -18.3% (active); in the assay with UO-31 renal, -91.5% (active); with TK-10 renal, -50.6% (active); in the assay on ACHN renal, -90.5% (active). Further, the growth was -53.5% (active) in the assay on CAKI-1 renal; -4.99% (active) in the assay on A498 renal; -24.7% (active) in the assay on CCRF-CEM leukemia; -13.3% (active) in the assay with MOLT-4 leukemia; 3.37% (active) in the assay on SR leukemia; -43.2% (active) in the assay with RPMI-8226 leukemia. For the same compound, the growth with OVCAR-5 ovarian was -18.3% (active); in the assay on OVCAR-4 ovarian, -46.6% (active); in the assay on SK-OV-3 ovarian, 83.1%; in the assay with IGROV1 ovarian, -16% (active); in the assay on OVCAR-3 ovarian, -94.8% (active); with HS 578T breast it was 28.2%. Moreover, the growth in the assay with NCI/ADR-RES ovarian is 32%.
Turning to `c1ccc2c(c1)Oc1ccccc1C2C1c2ccccc2Oc2ccccc21`, the growth is 92.6% in the assay with SK-MEL-2 melanoma; 84.9% in the assay with EKVX NSCLC; 101% in the assay on SN12C renal; 73.5% in the assay with UO-31 renal; 93.4% in the assay on TK-10 renal; 87.7% in the assay on ACHN renal. Further, the growth is 74.5% with CAKI-1 renal; 91.8% with A498 renal; 98.3% with CCRF-CEM leukemia; 79.5% with MOLT-4 leukemia; 86.3% in the assay on SR leukemia; 103% with RPMI-8226 leukemia. Also, the growth is 101% in the assay on OVCAR-8 ovarian; 84% in the assay on OVCAR-4 ovarian; 105% with SK-OV-3 ovarian; 91.5% in the assay on IGROV1 ovarian; 98.4% in the assay with OVCAR-3 ovarian; 99.6% in the assay with HS 578T breast. Besides, the growth in the assay on NCI/ADR-RES ovarian was 95.3%.
`c1cncc(CNc2ccccc2-c2nnc(Nc3ccc4c(c3)OCCO4)o2)c1`: the growth was 15.8% with SK-MEL-2 melanoma; 49.8% in the assay with EKVX NSCLC; 37.7% with SN12C renal; 47.1% in the assay with UO-31 renal; 63.1% in the assay on TK-10 renal; 40.4% in the assay on ACHN renal. In addition, the growth is 34.3% in the assay on CAKI-1 renal; 11.3% with A498 renal; 14% in the assay with CCRF-CEM leukemia; 22.1% in the assay with MOLT-4 leukemia; 14.1% in the assay with SR leukemia; 27.1% in the assay on OVCAR-8 ovarian. The growth with OVCAR-5 ovarian is 43.9%; in the assay with OVCAR-4 ovarian, 44%; in the assay with SK-OV-3 ovarian, -4.48% (active); in the assay on IGROV1 ovarian it was 40.9%; with OVCAR-3 ovarian, -50.3% (active); in the assay with HS 578T breast it was 77.9%. Moreover, the growth in the assay on NCI/ADR-RES ovarian was 6.09% (active).
In the case of `CC1Cc2c(N(C)C)ncnc2N(C)c2ccc(Cl)cc21` (centres undefined), the growth was 27.3% in the assay with SK-MEL-2 melanoma; 29.3% in the assay on EKVX NSCLC; 47.9% with SN12C renal; 59.4% in the assay on UO-31 renal; 31.8% in the assay with TK-10 renal; 47.1% with ACHN renal. Moreover, the growth in the assay on CAKI-1 renal is 25.1%; in the assay on A498 renal it was -12.5% (active); in the assay with CCRF-CEM leukemia, 18.1%; in the assay with MOLT-4 leukemia, 28.2%; in the assay on RPMI-8226 leukemia, 31.3%; in the assay with OVCAR-8 ovarian it was 45.9%. Besides, the growth in the assay with OVCAR-5 ovarian is 73.8%; in the assay on OVCAR-4 ovarian, 49.7%; in the assay on IGROV1 ovarian, 57.5%; in the assay with OVCAR-3 ovarian, 5.13% (active); in the assay on HS 578T breast, -1.26% (active); in the assay on NCI/ADR-RES ovarian, 25.9%.
`O=C(C[N+](=O)[O-])c1ccc(Cl)cc1`: the growth with SK-MEL-2 melanoma was 119%; in the assay with EKVX NSCLC, 107%; with SN12C renal, 107%; in the assay on UO-31 renal, 90.3%; with TK-10 renal, 109%; with ACHN renal, 111%. Moreover, the growth in the assay with CAKI-1 renal was 95.2%; in the assay with A498 renal it was 108%; in the assay with CCRF-CEM leukemia it was 104%; in the assay on MOLT-4 leukemia, 106%; in the assay with RPMI-8226 leukemia, 100%; in the assay on OVCAR-8 ovarian, 116%. Also, the growth was 110% in the assay with OVCAR-5 ovarian; 111% in the assay with OVCAR-4 ovarian; 113% with SK-OV-3 ovarian; 113% with OVCAR-3 ovarian; 100% in the assay on HS 578T breast; 109% in the assay on NCI/ADR-RES ovarian.
In the case of `Cc1ccc2c(c1)C(C)Cc1c(N(C)C)ncnc1N2C` (centres undefined), the growth is 30% with SK-MEL-2 melanoma; 27.2% with EKVX NSCLC; 44.9% in the assay on SN12C renal; 59.1% in the assay on UO-31 renal; 14.1% with TK-10 renal; 53.3% with ACHN renal. Also, the growth in the assay on CAKI-1 renal was 35.2%; in the assay on A498 renal it was -9.12% (active); in the assay with CCRF-CEM leukemia it was 21.4%; in the assay with MOLT-4 leukemia, 30.6%; in the assay with RPMI-8226 leukemia, 32.4%; in the assay with OVCAR-8 ovarian, 51%. The growth in the assay on OVCAR-5 ovarian was 83.9%; in the assay on OVCAR-4 ovarian, 61.1%; in the assay with SK-OV-3 ovarian, 35.1%; in the assay with IGROV1 ovarian, 59.5%; in the assay on OVCAR-3 ovarian, 14%; in the assay with HS 578T breast, 6.88% (active). In addition, the growth with NCI/ADR-RES ovarian is 28.5%.
As for `CC(=O)c1cc(C(=O)c2ccc3c(c2)Sc2ccccc2N3)c2cc(C)ccn12`, the growth in the assay on SK-MEL-2 melanoma was 35.8%; with EKVX NSCLC, 31.1%; with SN12C renal, 23.1%; in the assay with UO-31 renal, 28.4%; with TK-10 renal, -25.7% (active); in the assay on ACHN renal, 22.9%. For the same compound, the growth is 19% in the assay with CAKI-1 renal; -16.4% (active) with A498 renal; 11.1% in the assay on CCRF-CEM leukemia; 13.1% in the assay with MOLT-4 leukemia; 12.3% in the assay on RPMI-8226 leukemia; 4.39% (active) with OVCAR-8 ovarian. Besides, the growth in the assay on OVCAR-5 ovarian is 41.2%; in the assay on OVCAR-4 ovarian, 38.1%; in the assay on SK-OV-3 ovarian, 16.6%; in the assay with IGROV1 ovarian, 27.8%; in the assay on OVCAR-3 ovarian it was -14.3% (active); with HS 578T breast, 14.5%. Also, the growth with NCI/ADR-RES ovarian was 12.1%.
As to `Cc1cc2c(C(C)C)c(O)c(O)c(C=NCCCCC(=O)O)c2c(O)c1-c1c(C)cc2c(C(C)C)c(O)c(O)c(C=NCCCCC(=O)O)c2c1O`, the growth is 43.6% in the assay with SK-MEL-2 melanoma; 38.4% with EKVX NSCLC; 49.2% in the assay with SN12C renal; 74.2% with UO-31 renal; 49% with TK-10 renal; 62% with ACHN renal. Also, the growth in the assay on CAKI-1 renal is 73.1%; in the assay with A498 renal it was 56.3%; in the assay on CCRF-CEM leukemia it was 29.8%; in the assay with MOLT-4 leukemia, 34.9%; with RPMI-8226 leukemia, 28.8%; in the assay on OVCAR-8 ovarian, 46.1%. Besides, the growth was 70.9% with OVCAR-5 ovarian; 44.2% in the assay on OVCAR-4 ovarian; 63.9% in the assay on SK-OV-3 ovarian; 41.7% in the assay on IGROV1 ovarian; 45.4% in the assay with OVCAR-3 ovarian; 30.9% in the assay on HS 578T breast. In addition, the growth with NCI/ADR-RES ovarian was 74.2%.
